Measured values taken from the supplement of paper PMC4466140.

Biological target: AgAbp1
Experiment: SPOT peptide array binding signal intensity (averaged, normalized) (arbitrary units (background-subtracted, floor 0; scale differs between SH3 domains)); higher = stronger binding of the SH3 domain to the peptide
Outline: (§1)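 The binding signal is the normalized, background-subtracted spot intensity averaged over replicates; its arbitrary units differ between domains. It was obtained by incubating 10 μg/ml GST-fused SH3 domains from four yeast species overnight at 4°C in TBS-based blocking buffer on cellulose membranes with synthetic 15-mer peptides, cysteines replaced by serines, then detecting with anti-GST antibody, HRP anti-mouse secondary and luminol.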

Row | Binder | SPOT peptide array binding signal intensity
1 | ALRRRLPVTRSKINW | 348

Biological target: AgBbc1
Experiment: as above
Outline: as §1

Row | Binder | SPOT peptide array binding signal intensity
2 | ALRRRLPVTRSKINW | 122

Biological target: AgBem1-D1
Experiment: as above
Outline: as §1

Row | Binder | SPOT peptide array binding signal intensity
3 | ALRRRLPVTRSKINW | 140

Biological target: AgBzz1-D1
Experiment: as above
Outline: as §1

Row | Binder | SPOT peptide array binding signal intensity
4 | ALRRRLPVTRSKINW | 43

Biological target: AgBzz1-D2
Experiment: as above
Outline: as §1

Row | Binder | SPOT peptide array binding signal intensity
5 | ALRRRLPVTRSKINW | 60

Biological target: AgCyk3
Experiment: as above
Outline: as §1

Row | Binder | SPOT peptide array binding signal intensity
6 | ALRRRLPVTRSKINW | 9.5

Biological target: AgFus1
Experiment: as above
Outline: as §1

Row | Binder | SPOT peptide array binding signal intensity
7 | ALRRRLPVTRSKINW | 583

Biological target: AgHof1
Experiment: as above
Outline: as §1

Row | Binder | SPOT peptide array binding signal intensity
8 | ALRRRLPVTRSKINW | 71.8

Biological target: AgHse1
Experiment: as above
Outline: as §1

Row | Binder | SPOT peptide array binding signal intensity
9 | ALRRRLPVTRSKINW | 1170

Biological target: AgLsb1
Experiment: as above
Outline: as §1

Row | Binder | SPOT peptide array binding signal intensity
10 | ALRRRLPVTRSKINW | 9.75

Biological target: AgLsb4
Experiment: as above
Outline: as §1

Row | Binder | SPOT peptide array binding signal intensity
11 | ALRRRLPVTRSKINW | 189

Biological target: AgMyo5
Experiment: as above
Outline: as §1

Row | Binder | SPOT peptide array binding signal intensity
12 | ALRRRLPVTRSKINW | ≤ 0

Biological target: AgNbp2
Experiment: as above
Outline: as §1

Row | Binder | SPOT peptide array binding signal intensity
13 | ALRRRLPVTRSKINW | 346

Biological target: AgRvs167
Experiment: as above
Outline: as §1

Row | Binder | SPOT peptide array binding signal intensity
14 | ALRRRLPVTRSKINW | 19.5

Biological target: AgSho1
Experiment: as above
Outline: as §1

Row | Binder | SPOT peptide array binding signal intensity
15 | ALRRRLPVTRSKINW | 79

Biological target: AgSla1-D1-D2
Experiment: as above
Outline: as §1

Row | Binder | SPOT peptide array binding signal intensity
16 | ALRRRLPVTRSKINW | 840

Biological target: AgSla1-D3
Experiment: as above
Outline: as §1

Row | Binder | SPOT peptide array binding signal intensity
17 | ALRRRLPVTRSKINW | 5.5

Biological target: CaAbp1-D1
Experiment: as above
Outline: as §1

Row | Binder | SPOT peptide array binding signal intensity
18 | ALRRRLPVTRSKINW | 1340

Biological target: CaAbp1-D2
Experiment: as above
Outline: as §1

Row | Binder | SPOT peptide array binding signal intensity
19 | ALRRRLPVTRSKINW | 526

Biological target: CaBbc1
Experiment: as above
Outline: as §1

Row | Binder | SPOT peptide array binding signal intensity
20 | ALRRRLPVTRSKINW | 302

Biological target: CaBem1-D1
Experiment: as above
Outline: as §1

Row | Binder | SPOT peptide array binding signal intensity
21 | ALRRRLPVTRSKINW | 35

Biological target: CaBzz1-D1
Experiment: as above
Outline: as §1

Row | Binder | SPOT peptide array binding signal intensity
22 | ALRRRLPVTRSKINW | 104

Biological target: CaBzz1-D2
Experiment: as above
Outline: as §1

Row | Binder | SPOT peptide array binding signal intensity
23 | ALRRRLPVTRSKINW | 151

Biological target: CaCyk3
Experiment: as above
Outline: as §1

Row | Binder | SPOT peptide array binding signal intensity
24 | ALRRRLPVTRSKINW | 53.5

Biological target: CaFus1
Experiment: as above
Outline: as §1

Row | Binder | SPOT peptide array binding signal intensity
25 | ALRRRLPVTRSKINW | 1200

Biological target: CaHof1
Experiment: as above
Outline: as §1

Row | Binder | SPOT peptide array binding signal intensity
26 | ALRRRLPVTRSKINW | 1

Biological target: CaHse1
Experiment: as above
Outline: as §1

Row | Binder | SPOT peptide array binding signal intensity
27 | ALRRRLPVTRSKINW | 60

Biological target: CaLsb1
Experiment: as above
Outline: as §1

Row | Binder | SPOT peptide array binding signal intensity
28 | ALRRRLPVTRSKINW | 1.5

Biological target: CaLsb4
Experiment: as above
Outline: as §1

Row | Binder | SPOT peptide array binding signal intensity
29 | ALRRRLPVTRSKINW | 195

Biological target: CaMyo5
Experiment: as above
Outline: as §1

Row | Binder | SPOT peptide array binding signal intensity
30 | ALRRRLPVTRSKINW | 5.5

Biological target: CaNbp2
Experiment: as above
Outline: as §1

Row | Binder | SPOT peptide array binding signal intensity
31 | ALRRRLPVTRSKINW | 712

Biological target: CaRvs167
Experiment: as above
Outline: as §1

Row | Binder | SPOT peptide array binding signal intensity
32 | ALRRRLPVTRSKINW | 48.5

Biological target: CaRvs167-3
Experiment: as above
Outline: as §1

Row | Binder | SPOT peptide array binding signal intensity
33 | ALRRRLPVTRSKINW | 197

Biological target: CaSho1
Experiment: as above
Outline: as §1

Row | Binder | SPOT peptide array binding signal intensity
34 | ALRRRLPVTRSKINW | 1180

Biological target: CaSla1-D1-D2
Experiment: as above
Outline: as §1

Row | Binder | SPOT peptide array binding signal intensity
35 | ALRRRLPVTRSKINW | 491

Biological target: CaSla1-D3
Experiment: as above
Outline: as §1

Row | Binder | SPOT peptide array binding signal intensity
36 | ALRRRLPVTRSKINW | 11.5

Biological target: ScAbp1
Experiment: as above
Outline: as §1

Row | Binder | SPOT peptide array binding signal intensity
37 | ALRRRLPVTRSKINW | 59

Biological target: ScBbc1
Experiment: as above
Outline: as §1

Row | Binder | SPOT peptide array binding signal intensity
38 | ALRRRLPVTRSKINW | 45.5

Biological target: ScBem1-D1
Experiment: as above
Outline: as §1

Row | Binder | SPOT peptide array binding signal intensity
39 | ALRRRLPVTRSKINW | 20

Biological target: ScBzz1-D1
Experiment: as above
Outline: as §1

Row | Binder | SPOT peptide array binding signal intensity
40 | ALRRRLPVTRSKINW | 23

Biological target: ScBzz1-D2
Experiment: as above
Outline: as §1

Row | Binder | SPOT peptide array binding signal intensity
41 | ALRRRLPVTRSKINW | 27

Biological target: ScCyk3
Experiment: as above
Outline: as §1

Row | Binder | SPOT peptide array binding signal intensity
42 | ALRRRLPVTRSKINW | 160

Biological target: ScFus1
Experiment: as above
Outline: as §1

Row | Binder | SPOT peptide array binding signal intensity
43 | ALRRRLPVTRSKINW | 784

Biological target: ScHof1
Experiment: as above
Outline: as §1

Row | Binder | SPOT peptide array binding signal intensity
44 | ALRRRLPVTRSKINW | 2.5

Biological target: ScHse1
Experiment: as above
Outline: as §1

Row | Binder | SPOT peptide array binding signal intensity
45 | ALRRRLPVTRSKINW | 1800

Biological target: ScLsb1
Experiment: as above
Outline: as §1

Row | Binder | SPOT peptide array binding signal intensity
46 | ALRRRLPVTRSKINW | 26.8

Biological target: ScLsb2
Experiment: as above
Outline: as §1

Row | Binder | SPOT peptide array binding signal intensity
47 | ALRRRLPVTRSKINW | 15.5

Biological target: ScLsb3
Experiment: as above
Outline: as §1

Row | Binder | SPOT peptide array binding signal intensity
48 | ALRRRLPVTRSKINW | 658

Biological target: ScLsb4
Experiment: as above
Outline: as §1

Row | Binder | SPOT peptide array binding signal intensity
49 | ALRRRLPVTRSKINW | 25

Biological target: ScMyo3
Experiment: as above
Outline: as §1

Row | Binder | SPOT peptide array binding signal intensity
50 | ALRRRLPVTRSKINW | 3.5

Biological target: ScMyo5
Experiment: as above
Outline: as §1

Row | Binder | SPOT peptide array binding signal intensity
51 | ALRRRLPVTRSKINW | 3.5

Biological target: ScNbp2
Experiment: as above
Outline: as §1

Row | Binder | SPOT peptide array binding signal intensity
52 | ALRRRLPVTRSKINW | 616

Biological target: ScPex13
Experiment: as above
Outline: as §1

Row | Binder | SPOT peptide array binding signal intensity
53 | ALRRRLPVTRSKINW | 2.25

Biological target: ScRvs167
Experiment: as above
Outline: as §1

Row | Binder | SPOT peptide array binding signal intensity
54 | ALRRRLPVTRSKINW | 155

Biological target: ScSho1
Experiment: as above
Outline: as §1

Row | Binder | SPOT peptide array binding signal intensity
55 | ALRRRLPVTRSKINW | 1460

Biological target: ScSla1-D1-D2
Experiment: as above
Outline: as §1

Row | Binder | SPOT peptide array binding signal intensity
56 | ALRRRLPVTRSKINW | 713

Biological target: ScSla1-D3
Experiment: as above
Outline: as §1

Row | Binder | SPOT peptide array binding signal intensity
57 | ALRRRLPVTRSKINW | 23

Biological target: SpAbp1-D1
Experiment: as above
Outline: as §1

Row | Binder | SPOT peptide array binding signal intensity
58 | ALRRRLPVTRSKINW | 794

Biological target: SpBbc1
Experiment: as above
Outline: as §1

Row | Binder | SPOT peptide array binding signal intensity
59 | ALRRRLPVTRSKINW | 10

Biological target: SpBzz1-D1
Experiment: as above
Outline: as §1

Row | Binder | SPOT peptide array binding signal intensity
60 | ALRRRLPVTRSKINW | 381

Biological target: SpBzz1-D2
Experiment: as above
Outline: as §1

Row | Binder | SPOT peptide array binding signal intensity
61 | ALRRRLPVTRSKINW | 0.5

Biological target: SpCyk3
Experiment: as above
Outline: as §1

Row | Binder | SPOT peptide array binding signal intensity
62 | ALRRRLPVTRSKINW | 69.5

Biological target: SpHof1
Experiment: as above
Outline: as §1

Row | Binder | SPOT peptide array binding signal intensity
63 | ALRRRLPVTRSKINW | 357

Biological target: SpHof1-2
Experiment: as above
Outline: as §1

Row | Binder | SPOT peptide array binding signal intensity
64 | ALRRRLPVTRSKINW | 80.8

Biological target: SpHof1-3
Experiment: as above
Outline: as §1

Row | Binder | SPOT peptide array binding signal intensity
65 | ALRRRLPVTRSKINW | 790

Biological target: SpHse1
Experiment: as above
Outline: as §1

Row | Binder | SPOT peptide array binding signal intensity
66 | ALRRRLPVTRSKINW | 766

Biological target: SpLsb1
Experiment: as above
Outline: as §1

Row | Binder | SPOT peptide array binding signal intensity
67 | ALRRRLPVTRSKINW | 16.2

Biological target: SpLsb4
Experiment: as above
Outline: as §1

Row | Binder | SPOT peptide array binding signal intensity
68 | ALRRRLPVTRSKINW | 553

Biological target: SpMyo1
Experiment: as above
Outline: as §1

Row | Binder | SPOT peptide array binding signal intensity
69 | ALRRRLPVTRSKINW | 10.2

Biological target: SpNbp2
Experiment: as above
Outline: as §1

Row | Binder | SPOT peptide array binding signal intensity
70 | ALRRRLPVTRSKINW | 716

Biological target: SpPex13
Experiment: as above
Outline: as §1

Row | Binder | SPOT peptide array binding signal intensity
71 | ALRRRLPVTRSKINW | 23

Biological target: SpRvs167
Experiment: as above
Outline: as §1

Row | Binder | SPOT peptide array binding signal intensity
72 | ALRRRLPVTRSKINW | 72.5

Biological target: SpSla1-D1-D2
Experiment: as above
Outline: as §1

Row | Binder | SPOT peptide array binding signal intensity
73 | ALRRRLPVTRSKINW | ≤ 0

Biological target: SpSla1-D3
Experiment: as above
Outline: as §1

Row | Binder | SPOT peptide array binding signal intensity
74 | ALRRRLPVTRSKINW | 41.5
